What is called AC50 is the concentration giving half of the maximal activity seen.

Each structure is given as a SMILES string. Values joined by “and” are separate entries in the source; they are usually repeats but may differ in a detail not shown here. Equal entries are not always repeated. Inconclusive results are not listed. Some compounds were tested as several samples or in several runs, with calls that do not always agree. Active and inactive are the calls of the source. Rule for the calls: active = hit-call score of the fitted dose curve at least 0.9, where 1 is the maximum; inconclusive = response in the unintended direction; inactive = score below 0.9.

Nuclear receptor subfamily 4 group A member 2 (Homo sapiens), sequence (P43354 whole entry, looked up): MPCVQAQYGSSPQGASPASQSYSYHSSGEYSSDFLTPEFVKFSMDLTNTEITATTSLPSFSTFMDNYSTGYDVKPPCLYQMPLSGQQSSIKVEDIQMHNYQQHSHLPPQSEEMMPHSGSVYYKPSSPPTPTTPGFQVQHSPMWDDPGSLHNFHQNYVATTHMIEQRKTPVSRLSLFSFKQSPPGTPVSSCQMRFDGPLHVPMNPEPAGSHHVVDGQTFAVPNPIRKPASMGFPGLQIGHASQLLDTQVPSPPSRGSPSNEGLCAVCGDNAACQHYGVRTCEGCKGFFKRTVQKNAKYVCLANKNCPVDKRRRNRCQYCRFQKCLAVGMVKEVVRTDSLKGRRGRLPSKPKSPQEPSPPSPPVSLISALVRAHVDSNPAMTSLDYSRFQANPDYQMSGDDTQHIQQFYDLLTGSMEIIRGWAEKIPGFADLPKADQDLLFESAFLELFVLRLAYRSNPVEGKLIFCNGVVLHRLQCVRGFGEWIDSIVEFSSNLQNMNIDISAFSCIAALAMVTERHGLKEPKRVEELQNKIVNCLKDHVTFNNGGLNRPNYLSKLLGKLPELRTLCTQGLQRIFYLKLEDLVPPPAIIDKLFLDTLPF

The target of the first assay is Hepatocyte nuclear factor 4-alpha (Homo sapiens) (UniProt P41235). In words: ATG_HNF4a_TRANS: Attagene TRANS-FACTORIAL HepG2 Assay for human Hepatocyte Nuclear Factor 4 alpha (HNF4a) (AID 2282982). To be noted: HepG2 HNF4a transactivation reporter, mRNA readout. In outline: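 Transfected HepG2 reporter cells are dosed for 24 h; reporter RNA is reverse-transcribed, amplified, fluorescently labelled and HpaI-digested before CE sizing. Positive-direction fit against DMSO.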
Hepatocyte nuclear factor 4-alpha (Homo sapiens), sequence (P41235 whole entry, looked up): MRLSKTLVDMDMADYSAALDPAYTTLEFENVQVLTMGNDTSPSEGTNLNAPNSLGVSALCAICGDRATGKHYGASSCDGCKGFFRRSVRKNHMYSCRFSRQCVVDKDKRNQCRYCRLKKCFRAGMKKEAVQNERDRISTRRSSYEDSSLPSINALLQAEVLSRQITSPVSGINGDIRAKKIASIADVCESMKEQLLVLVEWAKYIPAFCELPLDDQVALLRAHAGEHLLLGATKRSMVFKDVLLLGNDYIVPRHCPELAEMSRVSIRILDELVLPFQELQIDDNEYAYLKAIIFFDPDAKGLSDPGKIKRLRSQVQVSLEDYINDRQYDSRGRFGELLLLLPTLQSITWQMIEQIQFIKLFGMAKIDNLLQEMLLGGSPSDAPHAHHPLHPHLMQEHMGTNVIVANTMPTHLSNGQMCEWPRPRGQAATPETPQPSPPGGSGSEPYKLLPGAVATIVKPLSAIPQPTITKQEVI
In the case of `O=C(O)C(F)(F)C(F)(F)C(F)(F)C(F)(F)C(F)(F)C(F)(F)C(F)(F)C(F)(F)Cl`, the result was inactive.

For the compound `FC(F)(F)C(F)(F)C(F)(F)C(F)(F)C(F)(F)C(F)(F)C(F)(F)Br`, the outcome was inactive.

Turning to `O=C(O)C(F)(F)C(F)(F)F`, the call was inactive.

Consider `C#C[C@]1(O)CC[C@H]2[C@@H]3CCc4cc(OC)ccc4[C@H]3CC[C@@]21C`, for which the result was inactive.

With `O=C(O)C=C(C(F)(F)F)C(F)(F)F`, the compound was classed as inactive.

`CC/C=C\CCOC(=O)c1ccccc1`: the compound was called inactive.

As for `CC(C)c1ccccc1N`, the outcome was inactive.

For `O=C(O)C(F)(F)C(F)(F)C(F)(F)C(F)(F)C(F)(F)C(F)(F)C(F)(F)C(F)(F)C(F)(F)C(F)F`, the compound was classed as inactive.

Regarding `c1ccc(B(c2ccccc2)c2ccccc2)cc1`, the outcome was inactive.

On to `FC(F)(F)C(F)(F)C(F)(F)N(C(F)(F)C(F)(F)C(F)(F)F)C(F)(F)C(F)(F)C(F)(F)F`, for which the outcome was inactive.

For the compound `O=C(O)C(F)(F)C(F)(F)C(F)(F)F`, the call was inactive.

For the compound `COC(OC(C)=O)c1ccccc1` (stereo not drawn), the result was inactive.

Turning to `FC(F)(F)C(F)(F)C(F)(F)CI`, the compound was classed as inactive.

For the compound `FC(F)(F)C(F)(F)C(F)(F)C(F)(F)C(F)(F)C(F)(F)C(F)(F)C(F)(F)F`, the call was inactive.

`Oc1ccc(Nc2ccccc2)cc1`: the call was inactive.

Consider `CCCCCC=O`, for which the compound was called inactive.

In the case of `O=S(=O)(OCCOC(F)(F)F)C(F)(F)F`, the compound was called inactive.

System in the next assay: not listed separately
In words: ATG_M_06_TRANS: Attagene TRANS-FACTORIAL HepG2 Assay for M06 Transcription Factor (Internal Marker) (AID 2282983).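 For AC50: potency for rise in reporter mRNA above DMSO baseline.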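 For outcome: reporter transcript level by RT-PCR then capillary electrophoresis fluorescence.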 The following applies: HepG2 Attagene TRANS M06 internal marker reporter. In a few lines: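 Transfect HepG2 with MRTUs → dose compounds 24 h → isolate RNA, oligo(dT) RT → PCR with reporter primers → 6-FAM primer extension → HpaI digest → CE fragment analysis. Positive direction vs DMSO.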
For the compound `O=P(O)(O)OCCC(F)(F)C(F)(F)C(F)(F)C(F)(F)C(F)(F)C(F)(F)F`, the result was inactive.

As to `O=C(CC(=O)C(F)(F)C(F)(F)F)C(F)(F)F`, the compound was called inactive.

For `O=C(O)C(F)(F)C(F)(F)C(F)(F)C(F)(F)C(F)(F)C(F)(F)C(F)(F)C(F)(F)Cl`, the compound was called inactive.

With `FC(F)(F)C(F)(F)C(F)(F)C(F)(F)C(F)(F)C(F)(F)C(F)(F)Br`, the result was inactive.

Take `O=C(O)C(F)(F)C(F)(F)F`: the call was inactive.

As for `C#C[C@]1(O)CC[C@H]2[C@@H]3CCc4cc(OC)ccc4[C@H]3CC[C@@]21C`, the compound was called inactive.

In the case of `OCCCC(F)(F)C(F)(F)C(F)(F)F`, the call was inactive.

For `O=C(O)C(F)(F)C(F)(F)C(F)(F)C(F)(F)F`, the result was inactive.

On to `O=C(O)C(F)(F)C(F)(F)C(F)(F)C(F)(F)C(F)(F)C(F)(F)C(F)(F)C(F)(F)C(F)(F)C(F)(F)C(F)(F)C(F)(F)C(F)(F)F`, for which the compound was classed as inactive.

In the case of `O=C(O)C=C(C(F)(F)F)C(F)(F)F`, the compound was called inactive.

With `O=S(=O)(O)c1ccc2ccccc2c1`, the outcome was inactive.

Regarding `CC/C=C\CCOC(C)=O`, the compound was classed as inactive.

`FC(F)(F)C(F)(F)C(F)(F)C(F)(F)C(F)(F)C(F)(F)CCS`: the compound was called inactive.

Regarding `O=C(O)C(F)(F)C(F)(F)C(F)(F)C(F)(F)C(F)(F)C(F)(F)C(F)(F)C(F)(F)C(F)(F)C(F)F`, the result was inactive.

`c1ccc(B(c2ccccc2)c2ccccc2)cc1`: the outcome was inactive.

`FC(F)(F)C(F)(F)C(F)(F)N(C(F)(F)C(F)(F)C(F)(F)F)C(F)(F)C(F)(F)C(F)(F)F`: the result was inactive.

On to `O=S(=O)(O)C(F)(F)C(F)(F)C(F)(F)C(F)(F)C(F)(F)C(F)(F)C(F)(F)F`, for which the call was inactive.

As for `O=C(O)C(F)(F)C(F)(F)C(F)(F)F`, the outcome was inactive.

For `OCCCC(F)(F)C(F)(F)C(F)(F)C(F)(F)C(F)(F)C(F)(F)C(F)(F)F`, the AC50 is 79.1 µM (active).

Take `CCCCCCCCC(F)(F)C(F)(F)C(F)(F)C(F)(F)C(F)(F)C(F)(F)F`: the compound was classed as inactive.

`FC(F)(F)C(F)(F)C(F)(F)C(F)(F)C(F)(F)C(F)(F)C(F)(F)C(F)(F)F`: the call was inactive.

As for `Oc1ccc(Nc2ccccc2)cc1`, the compound was classed as inactive.

With `CCCCCC=O`, the call was inactive.

As to `CC(CCl)OP(=O)(OC(C)CCl)OC(C)CCl` (stereo not drawn), the call was inactive.

For the compound `O=S(=O)(OCCOC(F)(F)F)C(F)(F)F`, the result was inactive.

System in a further assay: not listed separately
Kind of assay: ATG_M_32_TRANS: Attagene TRANS-FACTORIAL HepG2 Assay for M32 Transcription Factor (Internal Marker) (AID 2282984).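 Note: transcript level of a background control reporter unit measured by RT-PCR and capillary electrophoresis.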 To be noted: HepG2 Attagene TRANS M32 internal marker reporter. In a few lines: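 Using transiently transfected HepG2 cells exposed to test chemicals for 24 h, reporter transcripts are converted to labelled cDNA fragments and quantified by capillary electrophoresis. DMSO defines the activity baseline.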
For `[Co]`, the result was inactive.

`O=C(O)C(F)(F)C(F)(F)C(F)(F)C(F)(F)C(F)(F)C(F)(F)C(F)(F)C(F)(F)Cl`: the compound was classed as inactive.

Turning to `FC(F)(F)C(F)(F)C(F)(F)C(F)(F)C(F)(F)C(F)(F)C(F)(F)Br`, the compound was called inactive.

For `O=C(O)C(F)(F)C(F)(F)F`, the call was inactive.

In the case of `O=C(O)C=C(C(F)(F)F)C(F)(F)F`, the compound was called inactive.

For the compound `CCCCOc1ccc(N)cc1`, the outcome was inactive.

On to `COC(=O)C1CCC(C(=O)OC)CC1` (stereo not drawn), for which the compound was called inactive.

Consider `c1ccc(B(c2ccccc2)c2ccccc2)cc1`, for which the compound was called inactive.

For `FC(F)(F)C(F)(F)C(F)(F)N(C(F)(F)C(F)(F)C(F)(F)F)C(F)(F)C(F)(F)C(F)(F)F`, the call was inactive.

Turning to `O=C(O)C(F)(F)C(F)(F)C(F)(F)F`, the compound was classed as inactive.

In the case of `OCCCC(F)(F)C(F)(F)C(F)(F)C(F)(F)C(F)(F)C(F)(F)C(F)(F)F`, the outcome was inactive.

For the compound `CCCCCC=O`, the call was inactive.

The target in the next assay is Nuclear receptor subfamily 4 group A member 2 (Homo sapiens) (UniProt P43354). Kind of assay: ATG_NURR1_TRANS: Attagene TRANS-FACTORIAL HepG2 Assay for human Nuclear Receptor Related Protein 1 (NURR1) (AID 2282985). To be noted: HepG2 Attagene TRANS reporter, mRNA readout. In outline:
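Cells: HepG2, transiently transfected. Exposure: 24 h. Detection: fluorescence of labelled RT-PCR products separated by capillary electrophoresis; upward fit versus DMSO.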
Regarding `[Co]`, the result was inactive.

On to `O=C(CC(=O)C(F)(F)C(F)(F)F)C(F)(F)F`, for which the result was inactive.

Take `O=C(O)C(F)(F)C(F)(F)C(F)(F)C(F)(F)C(F)(F)C(F)(F)C(F)(F)C(F)(F)Cl`: the AC50 was 31.2 µM (active) and the result was inactive.

With `CCN(Cc1cccc(S(=O)(=O)O)c1)c1ccc(C(=C2C=CC(=[N+](CC)Cc3cccc(S(=O)(=O)O)c3)C=C2)c2ccc(O)cc2S(=O)(=O)[O-])cc1`, the outcome was inactive.

In the case of `O=C(O)C(F)(F)C(F)(F)F`, the compound was classed as inactive.

Take `OCCCC(F)(F)C(F)(F)C(F)(F)F`: the result was inactive.

On to `O=C(O)C(F)(F)C(F)(F)C(F)(F)C(F)(F)C(F)(F)C(F)(F)C(F)(F)C(F)(F)C(F)(F)C(F)(F)C(F)(F)C(F)(F)C(F)(F)F`, for which the result was inactive.

With `O=C(O)C=C(C(F)(F)F)C(F)(F)F`, the compound was called inactive.

On to `O=S(=O)(O)c1ccc2ccccc2c1`, for which the compound was classed as inactive.

In the case of `CC/C=C\CCOC(=O)c1ccccc1`, the compound was called inactive.

As for `CC(C)c1ccccc1N`, the result was inactive.

Consider `CC/C=C\CCOC(C)=O`, for which the call was inactive.

Turning to `COC(=O)C1CCC(C(=O)OC)CC1` (stereo not drawn), the call was inactive.

Take `FC(F)(F)C(F)(F)C(F)(F)C(F)(F)C(F)(F)C(F)(F)CCS`: the result was inactive.

`O=C(O)C(F)(F)C(F)(F)C(F)(F)C(F)(F)C(F)(F)C(F)(F)C(F)(F)C(F)(F)C(F)(F)C(F)F`: the AC50 was 28.2 µM (active).

Take `O=C(O)C(F)(F)C(F)(F)C(F)(F)F`: the compound was classed as inactive.

Take `OCCCC(F)(F)C(F)(F)C(F)(F)C(F)(F)C(F)(F)C(F)(F)C(F)(F)F`: the AC50 was 16.6 µM (active) and 17.2 µM (active).

Turning to `CCCCCCCCC(F)(F)C(F)(F)C(F)(F)C(F)(F)C(F)(F)C(F)(F)F`, the compound was called inactive.

As for `FC(F)(F)C(F)(F)C(F)(F)C(F)(F)C(F)(F)C(F)(F)C(F)(F)C(F)(F)F`, the compound was called inactive.

Turning to `Oc1ccc(Nc2ccccc2)cc1`, the compound was called inactive.

With `CCCCCC=O`, the compound was classed as inactive.

For the compound `CC(CCl)OP(=O)(OC(C)CCl)OC(C)CCl` (stereo not drawn), the compound was classed as inactive.

With `O=S(=O)(OCCOC(F)(F)F)C(F)(F)F`, the result was inactive.

Source of the values: PubChem BioAssay (EPA / NIEHS).
